# Publication PMC7862700, “An all-to-all approach to the identification of sequence-specific readers for epigenetic DNA modifications on cytosine”
# How the values were obtained:
# Assay in all cases: DAPPL (digital affinity profiling via proximity ligation, sequencing); 10 mM Tris-HCl pH 7.5, 50 mM NaCl, 1 mM DTT, 4% glycerol, room temperature, 30 min; GST-TFs on glutathione beads, 16-mer random dsDNA library, 0.1% formaldehyde crosslink after washing; high values mean tight binding
# Settings in all cases: protein: recombinant; tags: N-terminal GST; dsDNA, one strand shown
# FLI1 = biological target: T1, FLI1 (Homo sapiens, UniProt Q01543 1-452)
# T1 sequence: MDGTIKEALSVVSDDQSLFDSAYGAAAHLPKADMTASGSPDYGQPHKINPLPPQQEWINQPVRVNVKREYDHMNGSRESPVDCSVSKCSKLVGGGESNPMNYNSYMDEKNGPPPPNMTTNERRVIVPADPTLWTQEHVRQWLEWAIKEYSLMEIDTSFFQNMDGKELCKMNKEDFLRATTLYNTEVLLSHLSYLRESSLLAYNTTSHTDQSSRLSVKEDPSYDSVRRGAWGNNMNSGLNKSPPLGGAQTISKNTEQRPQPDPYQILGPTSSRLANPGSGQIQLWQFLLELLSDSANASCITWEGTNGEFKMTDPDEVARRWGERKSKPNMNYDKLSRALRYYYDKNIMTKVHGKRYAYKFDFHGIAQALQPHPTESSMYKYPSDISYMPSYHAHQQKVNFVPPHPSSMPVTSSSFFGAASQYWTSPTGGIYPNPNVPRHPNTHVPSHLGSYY
# Method in brief: (§1)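 Yeast served to express human transcription factors as GST fusions, which were then captured on glutathione beads and labelled with DNA barcodes. Pooled with a tag-only sample, they were incubated with 200 nmole of a 16-mer random double-stranded DNA library for 30 min at room temperature in Tris/NaCl/DTT/glycerol buffer, washed, crosslinked with 0.1% formaldehyde, ligated by proximity, amplified by PCR and sequenced. Dividing each hexamer's read frequency for a factor by its frequency for the tag-only sample gives the binding signal.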
# ELK1 = biological target: T2, ELK1 (Homo sapiens, UniProt P19419 1-428)
# T2 sequence: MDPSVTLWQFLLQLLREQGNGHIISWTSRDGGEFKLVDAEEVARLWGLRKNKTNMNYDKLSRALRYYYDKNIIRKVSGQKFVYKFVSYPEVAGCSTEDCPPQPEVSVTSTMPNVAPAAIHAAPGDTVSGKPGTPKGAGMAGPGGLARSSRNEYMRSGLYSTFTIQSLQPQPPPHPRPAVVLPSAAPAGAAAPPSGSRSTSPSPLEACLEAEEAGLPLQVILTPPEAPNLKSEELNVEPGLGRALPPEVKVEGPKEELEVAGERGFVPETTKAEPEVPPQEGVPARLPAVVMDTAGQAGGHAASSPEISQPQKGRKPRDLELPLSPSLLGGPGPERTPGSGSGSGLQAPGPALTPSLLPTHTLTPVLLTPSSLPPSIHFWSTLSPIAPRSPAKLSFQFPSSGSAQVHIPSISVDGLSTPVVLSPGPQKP
# Method in brief: as §1
# GABPA = biological target: T3, GABPA (Homo sapiens, UniProt Q06546 1-454)
# T3 sequence: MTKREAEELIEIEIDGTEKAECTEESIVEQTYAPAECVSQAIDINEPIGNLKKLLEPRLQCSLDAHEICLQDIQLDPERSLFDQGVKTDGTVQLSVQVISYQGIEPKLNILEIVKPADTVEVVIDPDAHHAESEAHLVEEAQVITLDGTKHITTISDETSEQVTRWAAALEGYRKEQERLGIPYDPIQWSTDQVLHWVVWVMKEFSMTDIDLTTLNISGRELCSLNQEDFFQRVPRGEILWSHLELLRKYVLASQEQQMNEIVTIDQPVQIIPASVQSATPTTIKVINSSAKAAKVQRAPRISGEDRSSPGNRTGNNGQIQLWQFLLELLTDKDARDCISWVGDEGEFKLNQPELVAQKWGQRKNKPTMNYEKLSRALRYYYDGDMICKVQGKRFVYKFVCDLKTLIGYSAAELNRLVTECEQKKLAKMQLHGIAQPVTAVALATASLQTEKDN
# Method in brief: as §1
# ELF1 = ELF1 (Homo sapiens, UniProt P32519 1-619)
# ELF1, sequence (P32519 whole entry): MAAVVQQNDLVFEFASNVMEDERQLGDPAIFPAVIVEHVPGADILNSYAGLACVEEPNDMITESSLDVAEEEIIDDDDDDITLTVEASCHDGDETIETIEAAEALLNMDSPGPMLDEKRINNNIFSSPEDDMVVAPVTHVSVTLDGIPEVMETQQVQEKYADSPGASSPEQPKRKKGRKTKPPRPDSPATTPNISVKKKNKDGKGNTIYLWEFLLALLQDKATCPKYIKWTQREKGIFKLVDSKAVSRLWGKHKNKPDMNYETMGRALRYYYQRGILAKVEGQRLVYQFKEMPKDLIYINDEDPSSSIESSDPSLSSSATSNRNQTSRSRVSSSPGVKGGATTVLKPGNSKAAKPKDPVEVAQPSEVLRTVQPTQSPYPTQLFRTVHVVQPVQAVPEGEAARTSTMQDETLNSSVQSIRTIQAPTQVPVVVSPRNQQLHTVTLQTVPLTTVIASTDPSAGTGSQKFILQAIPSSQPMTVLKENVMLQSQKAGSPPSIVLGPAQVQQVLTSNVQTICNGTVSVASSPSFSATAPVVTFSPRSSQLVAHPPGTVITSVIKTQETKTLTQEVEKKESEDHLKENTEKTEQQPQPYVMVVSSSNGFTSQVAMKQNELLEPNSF
# Method in brief: as §1
# EHF = biological target: T4, EHF (Homo sapiens, UniProt Q9NZC4 1-300)
# T4 sequence: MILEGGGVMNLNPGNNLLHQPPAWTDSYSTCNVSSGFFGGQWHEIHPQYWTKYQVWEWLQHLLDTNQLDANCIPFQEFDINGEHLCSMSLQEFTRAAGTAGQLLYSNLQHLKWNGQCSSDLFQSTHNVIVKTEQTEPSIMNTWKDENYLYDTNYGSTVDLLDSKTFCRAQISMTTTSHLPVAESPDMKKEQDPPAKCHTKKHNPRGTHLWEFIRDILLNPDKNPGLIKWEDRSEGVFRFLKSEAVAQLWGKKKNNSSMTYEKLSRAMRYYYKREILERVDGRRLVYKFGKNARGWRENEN
# Method in brief: as §1
# SPIB = SPIB (Homo sapiens, UniProt Q01892 1-262)
# SPIB, sequence (Q01892 whole entry): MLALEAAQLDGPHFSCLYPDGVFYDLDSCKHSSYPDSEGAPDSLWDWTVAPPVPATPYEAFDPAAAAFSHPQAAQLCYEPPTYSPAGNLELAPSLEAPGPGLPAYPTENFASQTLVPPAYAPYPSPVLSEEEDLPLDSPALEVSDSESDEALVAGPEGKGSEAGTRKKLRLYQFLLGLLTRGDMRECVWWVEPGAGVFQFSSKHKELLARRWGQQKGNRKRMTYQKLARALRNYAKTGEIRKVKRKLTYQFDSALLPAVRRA
# Method in brief: as §1
# ELK3 = biological target: T5, ELK3 (Homo sapiens, UniProt P41970 1-407)
# T5 sequence: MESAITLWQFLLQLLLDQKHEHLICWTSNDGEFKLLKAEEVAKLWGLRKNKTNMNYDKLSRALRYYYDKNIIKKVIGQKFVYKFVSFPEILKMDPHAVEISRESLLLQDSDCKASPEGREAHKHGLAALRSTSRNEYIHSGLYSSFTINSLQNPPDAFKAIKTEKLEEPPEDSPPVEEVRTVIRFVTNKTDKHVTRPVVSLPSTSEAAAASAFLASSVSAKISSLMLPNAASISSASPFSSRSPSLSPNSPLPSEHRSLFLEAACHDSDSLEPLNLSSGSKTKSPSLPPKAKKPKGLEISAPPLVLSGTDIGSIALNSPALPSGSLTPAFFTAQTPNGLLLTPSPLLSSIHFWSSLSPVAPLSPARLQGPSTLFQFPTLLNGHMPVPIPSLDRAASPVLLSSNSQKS
# Method in brief: as §1
# SPIC = biological target: T6, SPIC (Homo sapiens, UniProt Q8N5J4 1-248)
# T6 sequence: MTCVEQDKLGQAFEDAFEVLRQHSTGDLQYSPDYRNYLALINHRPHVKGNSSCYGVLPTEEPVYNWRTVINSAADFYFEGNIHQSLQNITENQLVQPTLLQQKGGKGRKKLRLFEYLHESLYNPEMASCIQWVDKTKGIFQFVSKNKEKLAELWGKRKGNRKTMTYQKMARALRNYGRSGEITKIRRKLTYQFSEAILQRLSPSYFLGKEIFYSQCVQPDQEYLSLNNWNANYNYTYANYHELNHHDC
# Method in brief: as §1
# ELF4 = ELF4 (Homo sapiens, UniProt Q99607 1-663)
# ELF4, sequence (Q99607 whole entry): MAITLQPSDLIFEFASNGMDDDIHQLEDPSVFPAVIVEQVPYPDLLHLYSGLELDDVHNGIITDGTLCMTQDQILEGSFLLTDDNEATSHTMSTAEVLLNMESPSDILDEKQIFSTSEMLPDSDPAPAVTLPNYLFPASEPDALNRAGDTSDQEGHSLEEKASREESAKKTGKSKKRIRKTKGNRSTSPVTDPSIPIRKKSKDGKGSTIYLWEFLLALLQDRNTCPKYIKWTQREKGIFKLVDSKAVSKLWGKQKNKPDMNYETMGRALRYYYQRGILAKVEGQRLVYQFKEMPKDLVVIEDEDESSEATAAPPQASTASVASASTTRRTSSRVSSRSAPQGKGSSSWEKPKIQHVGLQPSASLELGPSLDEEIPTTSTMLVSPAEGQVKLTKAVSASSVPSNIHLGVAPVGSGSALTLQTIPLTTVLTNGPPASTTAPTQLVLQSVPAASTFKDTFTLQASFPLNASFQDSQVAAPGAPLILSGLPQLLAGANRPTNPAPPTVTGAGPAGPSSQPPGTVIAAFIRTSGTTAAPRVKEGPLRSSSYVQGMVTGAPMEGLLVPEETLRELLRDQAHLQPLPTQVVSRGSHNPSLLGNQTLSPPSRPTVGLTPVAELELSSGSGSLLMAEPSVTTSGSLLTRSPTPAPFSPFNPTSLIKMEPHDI
# Method in brief: as §1
# ELK4 = biological target: T7, ELK4 (Homo sapiens, UniProt P28324-2 1-405)
# T7 sequence: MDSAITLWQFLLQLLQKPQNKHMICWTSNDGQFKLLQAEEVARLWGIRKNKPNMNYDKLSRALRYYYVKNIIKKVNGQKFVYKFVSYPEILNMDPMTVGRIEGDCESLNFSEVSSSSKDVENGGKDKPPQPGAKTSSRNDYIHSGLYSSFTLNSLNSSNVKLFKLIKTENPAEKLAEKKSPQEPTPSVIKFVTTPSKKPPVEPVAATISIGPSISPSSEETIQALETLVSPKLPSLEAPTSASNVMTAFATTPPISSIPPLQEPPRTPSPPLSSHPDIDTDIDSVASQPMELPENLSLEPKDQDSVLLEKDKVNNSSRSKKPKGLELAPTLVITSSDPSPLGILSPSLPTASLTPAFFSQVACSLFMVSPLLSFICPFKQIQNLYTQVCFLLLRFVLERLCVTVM
# Method in brief: as §1
# ETV2 = biological target: T8, ETV2 (Homo sapiens, UniProt O00321 1-342)
# T8 sequence: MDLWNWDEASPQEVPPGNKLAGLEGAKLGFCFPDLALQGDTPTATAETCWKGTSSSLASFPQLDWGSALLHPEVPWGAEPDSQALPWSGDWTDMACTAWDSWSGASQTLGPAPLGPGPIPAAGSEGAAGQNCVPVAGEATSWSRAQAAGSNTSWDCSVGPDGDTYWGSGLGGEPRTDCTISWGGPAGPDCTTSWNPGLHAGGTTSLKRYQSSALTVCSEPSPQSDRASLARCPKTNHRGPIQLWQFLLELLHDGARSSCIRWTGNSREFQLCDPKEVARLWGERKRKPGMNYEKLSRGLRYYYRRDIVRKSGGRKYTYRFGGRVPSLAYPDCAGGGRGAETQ
# Method in brief: as §1
# ELF3 = biological target: T9, ELF3 (Homo sapiens, UniProt P78545 1-371)
# T9 sequence: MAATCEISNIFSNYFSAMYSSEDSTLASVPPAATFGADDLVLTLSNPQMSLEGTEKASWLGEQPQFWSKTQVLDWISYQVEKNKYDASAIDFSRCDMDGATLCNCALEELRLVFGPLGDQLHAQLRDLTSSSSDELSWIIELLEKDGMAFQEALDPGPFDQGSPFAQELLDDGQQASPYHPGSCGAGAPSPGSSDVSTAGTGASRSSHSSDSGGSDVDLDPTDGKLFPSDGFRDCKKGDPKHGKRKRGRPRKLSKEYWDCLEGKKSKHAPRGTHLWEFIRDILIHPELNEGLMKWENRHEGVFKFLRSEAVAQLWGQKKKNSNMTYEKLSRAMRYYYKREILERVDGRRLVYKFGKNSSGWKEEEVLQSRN
# Method in brief: as §1
# ETV1 = ETV1 (Homo sapiens, UniProt P50549 1-477)
# ETV1, sequence (P50549 whole entry): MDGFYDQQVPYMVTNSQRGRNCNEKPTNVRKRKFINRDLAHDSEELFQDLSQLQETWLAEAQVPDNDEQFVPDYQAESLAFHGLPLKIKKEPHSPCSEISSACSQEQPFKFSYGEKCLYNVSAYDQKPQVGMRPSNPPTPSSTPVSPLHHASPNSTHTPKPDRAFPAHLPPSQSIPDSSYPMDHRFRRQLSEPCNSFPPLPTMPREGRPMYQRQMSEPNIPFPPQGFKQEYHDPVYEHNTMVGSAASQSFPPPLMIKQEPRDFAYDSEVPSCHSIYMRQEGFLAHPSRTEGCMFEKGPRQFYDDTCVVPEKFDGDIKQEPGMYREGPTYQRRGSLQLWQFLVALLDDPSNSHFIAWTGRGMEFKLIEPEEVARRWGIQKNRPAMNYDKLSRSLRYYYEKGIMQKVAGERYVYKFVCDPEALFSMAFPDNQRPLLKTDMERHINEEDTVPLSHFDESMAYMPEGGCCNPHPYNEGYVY
# Method in brief: as §1
# ETV3L = biological target: T10, ETV3L (Homo sapiens, UniProt Q6ZN32 1-361)
# T10 sequence: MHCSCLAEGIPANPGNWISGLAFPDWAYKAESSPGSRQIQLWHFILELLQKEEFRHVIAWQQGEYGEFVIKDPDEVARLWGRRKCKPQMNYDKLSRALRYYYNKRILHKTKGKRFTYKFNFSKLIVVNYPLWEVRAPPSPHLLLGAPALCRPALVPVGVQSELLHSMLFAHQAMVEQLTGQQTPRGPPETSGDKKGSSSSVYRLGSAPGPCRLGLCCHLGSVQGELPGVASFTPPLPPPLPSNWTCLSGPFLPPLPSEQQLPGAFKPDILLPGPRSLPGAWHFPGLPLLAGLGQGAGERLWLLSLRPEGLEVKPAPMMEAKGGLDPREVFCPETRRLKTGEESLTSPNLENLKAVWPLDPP
# Method in brief: as §1
# ETS2 = biological target: T11, ETS2 (Homo sapiens, UniProt P15036 1-469)
# T11 sequence: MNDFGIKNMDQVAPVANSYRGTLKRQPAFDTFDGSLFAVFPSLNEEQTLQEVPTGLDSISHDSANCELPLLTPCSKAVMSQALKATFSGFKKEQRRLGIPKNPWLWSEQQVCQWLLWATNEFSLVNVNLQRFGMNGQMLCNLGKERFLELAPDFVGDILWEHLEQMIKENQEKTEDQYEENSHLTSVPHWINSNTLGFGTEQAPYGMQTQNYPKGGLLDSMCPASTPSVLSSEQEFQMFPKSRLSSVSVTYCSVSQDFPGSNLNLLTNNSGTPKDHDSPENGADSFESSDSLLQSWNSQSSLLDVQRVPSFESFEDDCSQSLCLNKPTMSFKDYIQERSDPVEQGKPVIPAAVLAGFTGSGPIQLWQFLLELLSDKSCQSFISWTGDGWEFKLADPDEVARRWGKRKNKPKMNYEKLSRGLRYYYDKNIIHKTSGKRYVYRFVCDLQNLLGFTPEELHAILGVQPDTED
# Method in brief: as §1
# ETV7 = biological target: T12, ETV7 (Homo sapiens, UniProt Q9Y603 1-341)
# T12 sequence: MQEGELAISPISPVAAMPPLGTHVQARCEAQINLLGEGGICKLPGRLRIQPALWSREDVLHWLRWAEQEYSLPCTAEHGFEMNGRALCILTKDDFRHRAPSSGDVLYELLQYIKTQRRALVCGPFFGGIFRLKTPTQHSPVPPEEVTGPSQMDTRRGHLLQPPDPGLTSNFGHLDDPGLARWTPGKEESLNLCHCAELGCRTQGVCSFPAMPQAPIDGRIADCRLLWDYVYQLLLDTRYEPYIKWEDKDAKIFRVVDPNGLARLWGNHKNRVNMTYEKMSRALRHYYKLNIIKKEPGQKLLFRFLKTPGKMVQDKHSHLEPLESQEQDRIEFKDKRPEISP
# Method in brief: as §1
# ETV3 = biological target: T13, ETV3 (Homo sapiens, UniProt P41162-2 1-143)
# T13 sequence: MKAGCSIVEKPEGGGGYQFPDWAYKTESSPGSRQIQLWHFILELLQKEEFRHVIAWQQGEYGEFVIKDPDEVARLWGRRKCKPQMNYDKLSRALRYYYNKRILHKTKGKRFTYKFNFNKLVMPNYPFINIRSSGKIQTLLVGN
# Method in brief: as §1
# ETV6 = ETV6 (Homo sapiens, UniProt P41212 1-452)
# ETV6, sequence (P41212 whole entry): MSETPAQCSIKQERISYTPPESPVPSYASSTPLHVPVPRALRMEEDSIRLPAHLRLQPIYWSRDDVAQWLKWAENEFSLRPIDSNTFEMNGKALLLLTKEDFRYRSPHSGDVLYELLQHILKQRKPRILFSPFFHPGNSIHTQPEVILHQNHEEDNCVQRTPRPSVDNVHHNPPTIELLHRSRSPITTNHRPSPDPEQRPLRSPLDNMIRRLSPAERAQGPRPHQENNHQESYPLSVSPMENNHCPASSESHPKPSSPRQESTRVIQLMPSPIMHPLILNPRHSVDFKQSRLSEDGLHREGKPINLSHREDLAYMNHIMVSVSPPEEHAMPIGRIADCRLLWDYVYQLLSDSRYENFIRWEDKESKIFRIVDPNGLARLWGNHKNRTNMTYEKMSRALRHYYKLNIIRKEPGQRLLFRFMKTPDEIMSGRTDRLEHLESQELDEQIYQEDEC
# Method in brief: as §1
sequence,measurement,setting,value
TAGATA,binding signal,FLI1,"1.07 fold enrichment (6-mer frequency, TF over GST control)"
same,binding signal,ELK1,"1.03 fold enrichment (6-mer frequency, TF over GST control)"
same,binding signal,GABPA,"1.1 fold enrichment (6-mer frequency, TF over GST control)"
same,binding signal,ELF1,"1.06 fold enrichment (6-mer frequency, TF over GST control)"
same,binding signal,EHF,"1.06 fold enrichment (6-mer frequency, TF over GST control)"
same,binding signal,SPIB,"1.05 fold enrichment (6-mer frequency, TF over GST control)"
same,binding signal,ELK3,"1.02 fold enrichment (6-mer frequency, TF over GST control)"
same,binding signal,SPIC,"1.17 fold enrichment (6-mer frequency, TF over GST control)"
same,binding signal,ELF4,"1.07 fold enrichment (6-mer frequency, TF over GST control)"
same,binding signal,ELK4,"1.08 fold enrichment (6-mer frequency, TF over GST control)"
same,binding signal,ETV2,"1.12 fold enrichment (6-mer frequency, TF over GST control)"
same,binding signal,ELF3,"1.08 fold enrichment (6-mer frequency, TF over GST control)"
same,binding signal,ETV1,"1.06 fold enrichment (6-mer frequency, TF over GST control)"
same,binding signal,ETV3L,"1.12 fold enrichment (6-mer frequency, TF over GST control)"
same,binding signal,ETS2,"1.05 fold enrichment (6-mer frequency, TF over GST control)"
same,binding signal,ETV7,"1.02 fold enrichment (6-mer frequency, TF over GST control)"
same,binding signal,ETV3,"1.01 fold enrichment (6-mer frequency, TF over GST control)"
same,binding signal,ETV6,"1.01 fold enrichment (6-mer frequency, TF over GST control)"
